Test results: PubChem BioAssay (Tox21)
A number with no mark means an inactive call. The source made the active and inactive calls. Calls follow the shape of the dose curve; as a rule, active = well fitted curve in the direction sought with a large enough effect in the repeat runs; inconclusive = weak or mixed curves; inactive = flat fitted curve, though single readings scatter.

Assay: qHTS assay to test for compound auto fluorescence at 590 nm (red) in HEK293 cell free culture (AID 720683)
Details: cell-free medium autofluorescence, Ex540/Em590 red; series mostly up to 91.3 µM; fluorescence, % of fluorescent control: at the top concentration
Method in brief: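 Red-channel autofluorescence of compounds in culture medium (DMEM, 10% FBS), no cells, measured at 540/590 nm. Rose Bengal sodium is the reference fluorophore for equivalence.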
% is scaled to controls: 0 for no effect and ±100 for the full control effect.

SMILES	fluorescence, % of fluorescent control	outcome
CCN(CC)CCOC(=O)C1(c2ccccc2)CCCC1	-0.548% [at 46 µM]	–
CC(C)(C)c1ccc(OCC2CO2)cc1 (configuration not stated)	0.02% [at 95.7 µM]	–
COc1cc(C(C)(C)C)c(O)c(C(C)(C)C)c1	0.533%	–
Cc1ccccn1	–	inactive
CCOc1ccc(NC(=O)CC(C)=O)cc1	-0.436%	–
CC(=O)/C=C/C1C(C)=CCCC1(C)C (configuration not stated)	-0.471%	–
CCCCOC(=O)/C=C\C(=O)OCCCC	-0.0748% [at 95.7 µM]	–
N#CCCNCCC#N	0.035% [at 95.7 µM]	–
CCCOc1ccc2nc(NC(=O)OC)[nH]c2c1	0.286% [at 46 µM]	–
O=C1c2cccc(O)c2C(=O)c2c(O)cc(CO)cc21	0.244%	–
CCOC(=O)C1=NN(c2ccccc2)C(=O)C1	0.198%	–
CC(=O)SCc1ccco1	0.0292%	–
Cc1ccccc1N=Nc1ccc(N=Nc2c(O)ccc3ccccc23)c(C)c1	-0.0436% [at 46 µM]	–
CN(C(=O)CCCOc1ccc2[nH]c(=O)ccc2c1)C1CCCCC1	-0.712% [at 46 µM]	–
CCN(CC)C(C)CN1c2ccccc2Sc2ccccc21 (configuration not stated)	-0.0816% [at 18.6 µM]	–
Cc1ccc(C(=O)C(C)CN2CCCCC2)cc1 (configuration not stated)	–	inactive
O=C(O)Cn1c(C(=O)Nc2nc(-c3ccccc3Cl)cs2)cc2ccccc21	-0.793% [at 46 µM]	–

Assay: qHTS assay to test for compound auto fluorescence at 590 nm (red) in HepG2 cell free culture (AID 720684)
Details: cell-free medium autofluorescence, red 540/590 nm; series mostly up to 91.3 µM; fluorescence, % of Rose Bengal: at the top concentration
Method in brief: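 Plate contents were MEM with 10% FBS plus test compound or DMSO, no cells. Fluorescence was recorded with 540 nm excitation and 590 nm emission.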

SMILES	fluorescence, % of Rose Bengal	outcome
CN(C)CC[C@@H](c1ccc(Br)cc1)c1ccccn1	0.412% [at 46 µM]	–
O=C(O)/C=C/c1cnc[nH]1	-0.162%	–
CC(C)CCCCCCOC(=O)c1ccc(C(=O)OCCCCCCC(C)C)c(C(=O)OCCCCCCC(C)C)c1	0.03%	–
O=c1[nH]cnc2ccccc12	0.0417% [at 95.7 µM]	–
CCN(CC)CCOc1ccc2c(c1)C(=O)c1cc(OCCN(CC)CC)ccc1-2	0.0288% [at 46 µM]	–
CC(=O)OCCc1ccccc1	0.0014%	–
CCCCCCCCCCCCC(=O)O	-0.0167%	–
Oc1ccc(Cc2ccccc2)cc1	0.063%	–
NC1CCN(c2nc3c(cc2F)c(=O)c(C(=O)O)cn3-c2ccc(F)cc2F)C1 (configuration not stated)	0.0202% [at 46 µM]	–
CC(C)c1ccc2c(C(C)C)cc(C(C)C)c(S(=O)(=O)O)c2c1	0.212% [at 95.7 µM]	–
CCN1CCC[C@H]1CNC(=O)c1c(OC)ccc(Br)c1OC	-0.204% [at 46 µM]	–
O=CNc1ccccc1	-0.624%	–
O=C(O)[C@@H]1[C@H]2C[C@H]3c4[nH]c5ccccc5c4CCN3C[C@@H]2CC[C@@H]1O	-0.199% [at 18.6 µM]	–
O=C(O)Cc1cc(I)c(Oc2ccc(O)c(I)c2)c(I)c1	–	inactive
O=c1c2ccccc2nnn1CCl	-0.0599%	–
O=C(NN1CCCC1)NS(=O)(=O)c1ccc(Cl)cc1	-0.248% [at 46 µM]	–
C[C@@H](C1=C(CCN(C)C)Cc2ccccc21)c1ccccn1	0.0994% [at 46 µM]	–

SMILES	fluorescence, % of Rose Bengal	outcome
CC(=O)N(O)CCCCCNC(=O)CCC(=O)N(O)CCCCCNC(=O)CCC(=O)N(O)CCCCCN	-0.352% [at 18.6 µM]	–
CC(C)(C)c1ccc(OCC2CO2)cc1 (configuration not stated)	0.106% [at 95.7 µM]	–
COc1cc(C(C)(C)C)c(O)c(C(C)(C)C)c1	-0.203%	–
Cc1ccccn1	–	inactive
CCOc1ccc(NC(=O)CC(C)=O)cc1	-0.451%	–
CC(=O)/C=C/C1C(C)=CCCC1(C)C (configuration not stated)	-0.285%	–
CCCCOC(=O)/C=C\C(=O)OCCCC	-0.0172% [at 95.7 µM]	–
N#CCCNCCC#N	0% [at 95.7 µM]	–
CCCOc1ccc2nc(NC(=O)OC)[nH]c2c1	-0.0242% [at 46 µM]	–
O=C1c2cccc(O)c2C(=O)c2c(O)cc(CO)cc21	0.391%	–
CCOC(=O)C1=NN(c2ccccc2)C(=O)C1	0.0382%	–
CC(=O)SCc1ccco1	-0.046%	–
Cc1ccccc1N=Nc1ccc(N=Nc2c(O)ccc3ccccc23)c(C)c1	0.576% [at 46 µM]	–
CN(C(=O)CCCOc1ccc2[nH]c(=O)ccc2c1)C1CCCCC1	0.0438% [at 46 µM]	–
CCN(CC)C(C)CN1c2ccccc2Sc2ccccc21 (configuration not stated)	-0.332% [at 18.6 µM]	–
Cc1ccc(C(=O)C(C)CN2CCCCC2)cc1 (configuration not stated)	–	inactive
O=C(O)Cn1c(C(=O)Nc2nc(-c3ccccc3Cl)cs2)cc2ccccc21	0.069% [at 46 µM]	–

Assay: qHTS assay to test for compound auto fluorescence at 460 nm (blue) in HepG2 cell free culture (AID 720685)
Details: Cell-free culture medium, blue autofluorescence 405/460 nm; series mostly up to 91.3 µM; fluorescence, % of fluorescent control: at the top concentration
Method in brief: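 Compound (23 nL) or DMSO pinned into cell-free MEM with 10% FBS; blue fluorescence read at 405/460 nm excitation/emission, expressed as auto-fluorescence equivalency to triamterene.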

SMILES	fluorescence, % of fluorescent control	Potency
O=C(O)/C=C/c1cnc[nH]1	0.042%	–
CC(C)CCCCCCOC(=O)c1ccc(C(=O)OCCCCCCC(C)C)c(C(=O)OCCCCCCC(C)C)c1	0.0689%	–
O=c1[nH]cnc2ccccc12	-0.0334% [at 95.7 µM]	–
CCN(CC)CCOc1ccc2c(c1)C(=O)c1cc(OCCN(CC)CC)ccc1-2	-0.0807% [at 46 µM]	–
CC(=O)OCCc1ccccc1	-0.0925%	–
O=C(O)COC(=O)Cc1ccccc1Nc1c(Cl)cccc1Cl	0.0872% [at 18.6 µM]	–
CCCCCCCCCCCCC(=O)O	0.212%	–
Oc1ccc(Cc2ccccc2)cc1	-0.0147%	–
NC1CCN(c2nc3c(cc2F)c(=O)c(C(=O)O)cn3-c2ccc(F)cc2F)C1 (configuration not stated)	0.0003% [at 46 µM]	–
CC(C)c1ccc2c(C(C)C)cc(C(C)C)c(S(=O)(=O)O)c2c1	0.0492% [at 95.7 µM]	–
CCN1CCC[C@H]1CNC(=O)c1c(OC)ccc(Br)c1OC	-0.0983% [at 46 µM]	–
O=CNc1ccccc1	-0.132%	–
Cc1cccc(Oc2ccccc2)c1	-0.0346%	–
O=C(O)[C@@H]1[C@H]2C[C@H]3c4[nH]c5ccccc5c4CCN3C[C@@H]2CC[C@@H]1O	4.25% [at 18.6 µM]	–
O=C(O)Cc1cc(I)c(Oc2ccc(O)c(I)c2)c(I)c1	–	inactive
O=c1c2ccccc2nnn1CCl	0.0594%	–

SMILES	fluorescence, % of fluorescent control	Potency
CCN(CC)CCOC(=O)C1(c2ccccc2)CCCC1	-0.0856% [at 46 µM]	–
CC(C)(C)c1ccc(OCC2CO2)cc1 (configuration not stated)	-0.0096% [at 95.7 µM]	–
COc1cc(C(C)(C)C)c(O)c(C(C)(C)C)c1	0.206%	–
Cc1ccccn1	–	inactive
CCOc1ccc(NC(=O)CC(C)=O)cc1	-0.112%	–
CC(=O)/C=C/C1C(C)=CCCC1(C)C (configuration not stated)	-0.22%	–
CCCCOC(=O)/C=C\C(=O)OCCCC	0.0758% [at 95.7 µM]	–
N#CCCNCCC#N	-0.0938% [at 95.7 µM]	–
CCCOc1ccc2nc(NC(=O)OC)[nH]c2c1	-0.0092% [at 46 µM]	–
O=C1c2cccc(O)c2C(=O)c2c(O)cc(CO)cc21	-0.146%	–
CCOC(=O)C1=NN(c2ccccc2)C(=O)C1	0.0654%	–
CC(=O)SCc1ccco1	0.275%	–
CN(C(=O)CCCOc1ccc2[nH]c(=O)ccc2c1)C1CCCCC1	0.111% [at 46 µM]	–
CCN(CC)C(C)CN1c2ccccc2Sc2ccccc21 (configuration not stated)	0.0011% [at 18.6 µM]	–
O=C(O)Cn1c(C(=O)Nc2nc(-c3ccccc3Cl)cs2)cc2ccccc21	0.0885% [at 46 µM]	–
